Rows were chosen to be rich in hits. Some 3.1% of all compounds tested hit in one or more screens of this group.
Anthrax LF inh2 – inhibitors of Bacillus anthracis lethal factor protease | 360,000 compounds, 0.12% hits | inhibition, % at 10 µM | AID 588501 | P15917 | multiplex microsphere protease cleavage assay, LF; further: plate controls were buffer without enzyme for full effect and enzyme alone for no effect
BoNT F protease – BoNT F light chain protease inhibition; Multiplex microsphere protease cleavage assay, flow cytometry; inhibition, % at 10 µM; 360,000 compounds, 0.22% hits; in the data active means inhibition above about 35%, passing the limit was not always enough; inconclusive means no clear call, values can overlap the other calls; further: plate controls were buffer without enzyme for full effect and enzyme alone for no effect
PriA SSB inh – blocks PriA binding to SSB C-terminal tail; AID 1272365; 430,000 compounds, 0.6% hits; inhibition, % at 33 µM; AlphaScreen SSBct-PriA binding, biotinylated peptide; in the data active means inhibition mostly above about 37%, no sharp cut-off; inactive means mostly below about 20%;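 further: plate controls were negative control peptide for no effect and reference peptide for full effect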
BoNT-A LC inh2 – blocks Botulinum neurotoxin A light chain protease | multiplex microsphere protease substrate cleavage, flow cytometry | inhibition, % at 10 µM | AID 588499 | 360,000 compounds, 0.17% hits; further: plate controls were buffer without enzyme for full effect and enzyme alone for no effect
Autofluor counter – flagged as autofluorescent in microsphere protease counterscreen; compound autofluorescence counterscreen, microsphere flow cytometry; active compounds read high; fluorescence intensity (concentration not given with the values); 360,000 compounds, 3.1% hits; AID 624483; in the data active means fluorescence intensity above about 16000; inconclusive means no clear call, values can overlap the other calls
Numbers without * were called inactive; ? = inconclusive; . = not tested or not shown; + = active, no number; ! = repeats disagree. Unless noted, no stated cut-off is given here; in the data, active means inhibition above about 30%; inconclusive means no clear call, values can overlap the other calls; inactive means below that.

SMILES	Anthrax LF inh2	BoNT F protease	PriA SSB inh	BoNT-A LC inh2	Autofluor counter
C=CCN(c1ccc(C(=O)NCCc2ccccc2)cc1)S(C)(=O)=O	1.2	-0.2	-13.6	1.4	16236*
COC(=O)Nc1ccc(NC(C)=O)cc1	-0.7	-1.2	-9.0	-1.3	23186*
O=C(O)CCc1ccc(-c2cccs2)n1NC(=O)c1ccccc1Br	-1.9	-5.8	-28.7	-2.9	23254*
CN1CCN(c2nc3c(F)cccc3s2)CC1	.	.	0.0	.	.
CCOC(=O)c1[nH]nc(C(=O)c2ccc(Br)cc2)c1O	-6.5	4.5	-7.0	4.1	18245*
Cc1cc(C)c(S(=O)(=O)c2c(C)cccc2C)c(OCC(C)C)n1	0.1	-2.0	-37.6	-0.5	23555*
CN(C)c1ccc(/C=C/c2ccc3c4ccccc4ccc3[n+]2-c2ccccc2)cc1	-62.2	+	75.3	62.4*	1663
Cc1ccc(CSCCNC(=O)CSCc2ccc([N+](=O)[O-])cc2)cc1	-3.1	-2.9	-10.5	-0.3	20785*
O=C(NCc1ccccn1)c1ccc(N2CCCC2)nn1	.	.	-11.0	.	.
COc1ccc(CCNC(=O)C2CCCN(S(=O)(=O)N3CCCCCC3)C2)cc1OC (stereo not given)	-4.1	-7.1	-4.5	-1.9	5680
O=C(Nc1ccc(I)cc1)c1cc(S(=O)(=O)N2CCOCC2)ccc1Cl	.	.	-5.0	.	.
Cc1cccc(C)c1OCC(=O)Nc1ncn[nH]1	-8.1	-10.2	-12.4	-1.0	9386
N#Cc1cccnc1N1CCNCC1	.	.	14.0	.	.
CC(=O)SCC(=O)Nc1cccc2c1C(=O)NC2=O	.	.	-3.0	.	.
COc1ccc(/C=C/C(=O)n2cnc3ccccc32)cc1S(=O)(=O)N1CCCCC1	.	.	-12.0	.	.
COc1ccc(NS(=O)(=O)c2ccc(C)cc2)c([N+](=O)[O-])c1	-7.6	-2.7	26.7	-1.2	4987
Cc1noc(Cc2ccccc2NC(=O)NC(c2ccccc2)c2ccccc2)n1	.	.	-4.0	.	.
CCOC(=O)N1CCN(c2cc(=O)n(-c3ccccc3Cl)c(=O)[nH]2)CC1	-0.5	0.3	104.2*	0.7	4210
Cc1ccc(C2=NN(S(C)(=O)=O)C(c3cccs3)C2)cc1 (stereo not given)	-8.1	-16.3	-7.0	-1.9	?
O=C(C1CC1)N1CCc2ccc(NS(=O)(=O)c3cccc(F)c3)cc21	.	.	8.0	.	.
CCC12CC3CC(C1)CC(C(=O)Nc1nn[nH]n1)(C3)C2	-7.3	1.6	10.4	?	23265*
CN(C)S(=O)(=O)c1ccc(C(=O)N2CCCCC(c3ccc(Cl)cc3)C2)cc1 (stereo not given)	.	.	-4.0	.	.
CCOC(=O)N1CCN(C(=O)c2ccc(NS(C)(=O)=O)cc2)CC1	-2.7	0.6	-4.3	-0.3	16339*
O=C(CCCSc1ccc(NC(=O)c2ccc(F)cc2)nn1)Nc1ccccn1	.	.	-1.0	.	.
CCOC(=O)c1cnc(-n2nc(C)cc2C)nc1N1CCOCC1	-2.7	0.4	15.6	0.0	23062*
SMILES	Anthrax LF inh2	BoNT F protease	PriA SSB inh	BoNT-A LC inh2	Autofluor counter
COc1ccc(NS(=O)(=O)c2ccc(NS(C)(=O)=O)cc2)cc1	-2.1	-11.2	1.3	-1.8	12530
CCOC(=O)Nc1sc2c(c1C(=O)OCC)CCC2	-16.9	-2.6	-20.4	-0.7	9758
O=C(Nc1ccc2sccc2c1)C1CCN(S(=O)(=O)c2ccc(Cl)s2)CC1	.	.	7.0	.	.
Cc1sc(NC(=O)c2ccco2)c(C(N)=O)c1C	.	.	-17.0	.	.
CC(C)COc1ccc(S(=O)(=O)Nc2ccc3c(c2)C(=O)N(C)CCO3)cc1	.	.	-11.0	.	.
O=Cc1ccc(Sc2cccc3cccnc23)o1	.	.	104.0*	.	.
Cn1cnc([N+](=O)[O-])c1NCc1ccccc1	?	40.0*	1.4	7.4	3764
CC(C)c1ccc(NC(=O)c2cccnc2)cc1	1.0	-0.9	1.1	-0.4	9193
Clc1ccc(-c2noc(COc3ccccc3)n2)cc1	-3.4	0.6	-4.9	2.2	22341*
Cc1noc(C)c1CS(=O)(=O)c1ccc(Br)cc1	1.8	-0.7	4.5	-0.5	10237
Cn1c(=O)c2c(nc(CN3CCN(C(c4ccccc4)c4ccccc4)CC3)n2CC(N)=O)n(C)c1=O	1.8	1.3	-9.3	1.6	21667*
CCOc1ccc(N=c2scc(C)n2CCO)cc1	.	.	26.0	.	.
COc1cccc(C(C)=NNC(=O)c2cc(-c3cccnc3)nc3ccccc23)c1	.	.	-3.9	.	.
CC1CC(=O)N(CC(=O)NCc2ccco2)c2ccccc2S1 (stereo not given)	-0.8	-2.9	-2.6	-2.0	23847*
Cc1nnc(SCC(=O)N2CCOCC2)n1C	-3.3	-3.3	-17.7	0.3	2957
Cc1nc(Cn2nc(C3CC3)n(-c3ccccc3)c2=O)cs1	.	.	-4.0	.	.
CC12CCC(C(=O)NCCCN3CCOCC3)(OC1=O)C2(C)C (stereo not given)	-1.3	-3.5	-5.6	-1.9	22515*
Cc1ccc(C([O-])=C(C(=S)Nc2ccc(SC(F)F)cc2)[n+]2ccccc2)cc1[N+](=O)[O-]	.	.	-1.1	.	.
O=C(Nc1ccc(N2CCCCC2=O)cc1)c1cc(Cl)ccc1[N+](=O)[O-]	.	.	4.0	.	.
Cn1c(=O)cc(OCC(=O)N2CCCc3ccccc32)c2ccccc21	0.8	-6.0	-11.0	-1.8	21145*
COc1cccc(C(=O)NCC(C)(O)c2ccc(-c3ccccc3)cc2)c1OC (stereo not given)	.	.	2.0	.	.
c1ccc(-c2nc([P+](c3ccccc3)(c3ccccc3)c3ccccc3)c(N3CCCCCC3)o2)cc1	.	.	37.0*	.	.
NC(CCS(=O)(=O)c1ccc(Cl)cc1)=NOC(=O)c1ccccc1C(F)(F)F	.	.	-0.4	.	.
CCC(=O)NC1(C(F)(F)F)C(=O)Nc2c1c(=O)n(C)c(=O)n2C (stereo not given)	-1.8	0.0	-3.5	0.4	23514*
O=S(=O)(c1ccc(S(=O)(=O)N(Cc2ccccc2)Cc2ccco2)cc1)N1CCCC1	-4.0	-4.0	2.2	-4.0	16963*
SMILES	Anthrax LF inh2	BoNT F protease	PriA SSB inh	BoNT-A LC inh2	Autofluor counter
N#Cc1cccc(NC(=O)COc2ccc(-n3ccnc3)cc2)c1	-2.6	-0.7	-5.9	-1.4	23571*
CC(OC(=O)C1CCCO1)C(=O)NC1CCCC1 (stereo not given)	0.2	-2.1	-23.3	0.8	19071*
CCOc1cccc2sc(NCC3CCCO3)nc12 (stereo not given)	.	.	18.0	.	.
COC(=O)c1ccsc1NC(=O)CSc1nnnn1-c1ccccc1SC	-0.6	-4.0	-12.3	-3.6	24392*
O=C(NCCCN1CCN(CCCNC(=O)c2ccccc2F)CC1)c1ccccc1F	9.7	2.0	61.3*	0.1	10006
COCCN1CCCc2ccc(NC(=O)c3ccc(C(C)(C)C)cc3)cc21	.	.	29.0	.	.
O=C(Nc1ccn(Cc2c(F)c(F)cc(F)c2F)n1)c1cccc(Cn2cc([N+](=O)[O-])cn2)c1	-2.5	-1.0	3.3	-1.6	23743*
O=C(CCSc1nnc2scc(-c3ccccc3)n12)Nc1ccc(F)cc1	.	.	-4.0	.	.
CCCOC(=O)c1cc(-c2ccc(/C=C3/C(=O)N(C)C(=O)C(C#N)=C3C)o2)ccc1Cl	-0.4	-1.8	23.5	-2.1	22120*
CC(C)NC(=O)c1ccc2c(c1)N(CC(=O)N1CCOCC1)C(=O)C(C)(C)O2	0.4	1.9	-9.4	0.2	22372*
Clc1ccc(-c2noc(CCCOc3ccccc3)n2)cc1	-0.5	-6.0	-10.8	-0.6	11319
CC(C)Oc1ccc(C(=O)NCC(c2ccsc2)N2CCc3ccccc3C2)cc1 (stereo not given)	.	.	-3.0	.	.
O=C(OCC#CCSc1nnc(-c2cccc3ccccc23)o1)c1ccco1	-2.0	-3.5	-21.0	?	20284*
O=C(c1csc(-c2ccccc2)n1)N1CCc2oncc2C1	.	.	-9.0	.	.
